This is an account of results in PubChem BioAssay (Tox21).

Several values for one entry are separate records, joined by “and”; a condition that tells them apart may be missing. Identical values can stand only once. Results filed as inconclusive are left out. Some compounds were tested as several samples or in several runs, with calls that do not always agree. Activity calls are given as the source filed them. Unless noted, the call rests on the fitted dose curve; in most records, active means well fitted curve in the direction sought with a large enough effect in the repeat runs; inconclusive means weak or mixed curves; inactive means no such curve, though single readings can be large; an effect the other way counts as inactive or inconclusive.

Assay [1] in a line: qHTS assay to identify small molecule agonists of the RXR signaling pathway - cell viability counter screen (AID 1159529). Further: nearly all actives have a fitted effect of over 50% in size. Further: potency means the concentration at half of the fitted maximal effect. The procedure, abridged: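 Counter screen: CellTiter-Glo luminescence. Cells: RXR-alpha-UAS-bla HEK 293T. Medium: 2% charcoal-stripped FBS. Treatment: 16 h, 37 C. Reagent incubation: 30 min, RT.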
Background: In qHTS, concentration-response curves come from the screen itself.

The nature of assay [2]: qHTS assay to identify small molecule antagonists of the retinoid acid receptor (RAR) signaling pathway - cell viability counter screen (AID 1159551). Further: nearly all actives have a fitted effect of over 35% in size. Further: potency means the concentration at half of the fitted maximal effect. A digest of the protocol:
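Following overnight attachment, C3RL4 reporter cells received DMSO-dissolved compounds and then retinol (1 uM final). Six hours later at 37 C, ATP content was measured by CellTiter-Glo luminescence.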

Assay [3] is described as follows: qHTS assay to identify small molecule antagonists of the retinoic acid receptor (RAR) signaling pathway (AID 1159552; further: nearly all actives have a fitted effect of over 50% in size; further: potency means the concentration at half of the fitted maximal effect). The procedure, abridged:
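Antagonism of retinol-induced RARE reporter activity was measured in C3RL4 cells. Exposure to compounds and 1 uM final retinol lasted 6 hr at 37 C, with luminescence as endpoint.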

The nature of assay [4]: qHTS assay to identify small molecule agonists of the retinoic acid receptor (RAR) signaling pathway (AID 1159553). Further: potency means the concentration at half of the fitted maximal effect. The following applies: C3RL4 RARE luciferase reporter, agonist, 6 h; activation: at 73.3 µM (top of the series) unless noted. The procedure, abridged:
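Cell line C3RL4, RARE luciferase reporter. Treatment: compounds in DMSO, 6 hr, 37 C, 5% CO2, after overnight plating. Detection: luminescence, 30 min RT after reagent.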

Assay [5] in a line: qHTS assay to identify small molecule antagonists of the estrogen related receptor (ERR) signaling pathway - cell viability counter screen (AID 1224818).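 Further: viability measured after 17.5 h of compound exposure.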 A digest of the protocol:
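Here, ERR cells are plated at 2,000 cells per well, allowed 6 h to attach, and treated with compounds in DMSO for 17.5 h at 37 C. CellTiter-Fluor is then added and fluorescence read after 30 min.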

Assay [6] in a line: qHTS assay to identify small molecule antagonists of the estrogen related receptor signaling pathway with the pleiotropic PPARgamma coactivator (PGC) cell viability counter screen (AID 1224822;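 further: viability read after 17.5 h compound exposure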). The procedure, abridged:
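qHTS format, DMSO compound stocks pin-transferred onto PGC/ERR cells 6 h after plating; 17.5 h exposure at 37 C, then CellTiter-Fluor fluorescence.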

Assay [7] addresses Luciferin 4-monooxygenase (Photinus pyralis) (UniProt P08659). Briefly: qHTS assay to identify small molecule inhibitors of firefly luciferase (AID 1224835). Further: nearly all actives have a fitted effect of over 25% in size. A digest of the protocol: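 Inhibition of purified Photinus luciferase is measured by luminescence. Substrate levels (D-luciferin, ATP) sit at their KM values. Each compound is tested in a concentration series.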
Assay [8] is described as follows: qHTS assay to identify small molecule agonists of the constitutive androstane receptor (CAR) signaling pathway - cell viability counter screen (AID 1224836). Further: nearly all actives have a fitted effect of over 45% in size. Further: potency means the concentration at half of the fitted maximal effect. The procedure, abridged:
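Double-stable HepG2 hepatoma cells (hCAR plus CYP2B6-2.2kb) are treated for 23 h at 37 C with test compounds in 15-point concentration series. PK11195 at 0.75 uM final is co-added. Cell viability is quantified by CellTiter-Fluor.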

Assay [9] can be described thus: qHTS assay to identify small molecule antagonists of the constitutive androstane receptor (CAR) signaling pathway - cell viability counter screen (AID 1224837). Further: nearly all actives have a fitted effect of over 45% in size. Further: potency means the concentration at half of the fitted maximal effect. The procedure, abridged: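 Fluorescence from CellTiter-Fluor served as the viability signal. Human hepatoma HepG2 cells stably bearing hCAR and CYP2B6-2.2kb received compound plus CITCO (50 nM final) for 23 hr.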

Assay [10] addresses Nuclear receptor subfamily 1 group I member 3 (Homo sapiens) (UniProt Q14994). The assay is described as follows: qHTS assay to identify small molecule antagonists of the constitutive androstane receptor (CAR) signaling pathway (AID 1224838).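 Further: HepG2 cells stably expressing hCAR with CYP2B6 luciferase reporter stimulated by CITCO; nearly all actives have a fitted effect of over 40% in size.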 Further: potency means the concentration at half of the fitted maximal effect. A digest of the protocol:
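Quantitative HTS in double-stable HepG2-CYP2B6-hCAR cells. After 4 h plating, cells get compound (15 concentrations) and CITCO at 50 nM final, incubate 24 h at 37 C, then ONE-Glo luminescence is read.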

Assay [11] shares this target. Briefly: qHTS assay to identify small molecule agonists of the constitutive androstane receptor (CAR) signaling pathway (AID 1224839). Further: nearly all actives have a fitted effect of over 15% in size. Further: potency means the concentration at half of the fitted maximal effect.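 On activation: HepG2 cells stably carrying human CAR and a CYP2B6 luciferase reporter.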 A digest of the protocol:
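Readout: firefly luciferase luminescence via ONE-Glo. System: HepG2 double-stable for hCAR and CYP2B6-2.2kb. Conditions: 15-point compound titration, PK11195 at 0.75 uM final, 24 h incubation.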

The nature of assay [12]: qHTS assay to identify small molecule antagonists of the estrogen related receptor signaling pathway with the pleiotropic PPARgamma coactivator (PGC) from Tox21 10K library - cell viability counter screen (AID 1224840; active means well fitted cell-killing curve with a large enough effect in the repeat runs, not every such curve was filed as active; further: nearly all actives have a fitted effect of over 40% in size; further: potency means the concentration at half of the fitted maximal effect). A digest of the protocol: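 Compounds in DMSO, alongside positive and negative controls, were pinned onto PGC/ERR cells (2,000 per well). Exposure lasted 17.5 hours at 37 C, followed by a 30-minute CellTiter-Fluor incubation and fluorescence reading.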

The target in assay [13] is Thyrotropin receptor (Homo sapiens) (UniProt P16473). Briefly: qHTS assay to identify small molecule agonists of the thyroid stimulating hormone receptor (TSHR) signaling pathway (AID 1224843; calls by dose curve; further: nearly all actives have a fitted effect of over 45% in size; further: potency means the concentration at half of the fitted maximal effect). A digest of the protocol: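 Screening of the Tox21 10K collection used HEK293 cells engineered with TSHR at 800 cells per well. After a 30-min room-temperature compound exposure, HTRF cAMP reagents were added and fluorescence recorded 1 h later.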

The nature of assay [14]: qHTS assay to identify small molecule antagonists of the estrogen related receptor (ERR) signaling pathway from Tox21 library - cell viability counter screen (AID 1224834). Further: nearly all actives have a fitted effect of over 30% in size. Further: potency means the concentration at half of the fitted maximal effect. The procedure, abridged: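 Viability readout (CellTiter-Fluor fluorescence, 30 min at 37 C) multiplexed with the ERR assay; cells treated 17.5 h at 37 C with compounds delivered in DMSO.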
A short description of assay [15]: qHTS assay to identify small molecule antagonists of the estrogen related receptor signaling pathway with the pleiotropic PPARgamma coactivator (PGC) from Tox21 10K library (AID 1224841; call rule not given here; further: actives are mostly falling curves and most rising ones were filed inactive; nearly all actives have a fitted effect of over 50% in size; further: potency means the concentration at half of the fitted maximal effect). A digest of the protocol: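 Compound exposure ran 18 hours at 37 C in PGC/ERR cells (2,000/well) that had first rested 6 hours in a 37 C/5% CO2 incubator. Luciferase activity was then detected with One-Glo after a 30-minute room-temperature step.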

Assay [16] can be described thus: qHTS assay to identify small molecule agonists of the estrogen related receptor signaling pathway with the pleiotropic PPARgamma coactivator (PGC) from Tox21 10K library (AID 1224842). Further: nearly all actives have a fitted effect of over 15% in size. A digest of the protocol: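 Luminescence from One-Glo (30 min, room temperature) measured after PGC/ERR cells had 18 h at 37 C with pinned compound (23 nL in DMSO). Cells had been seeded at 2,000 per well and pre-incubated 6 h.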

Nuclear receptor subfamily 1 group I member 3 (Homo sapiens), sequence (Q14994 whole entry, looked up): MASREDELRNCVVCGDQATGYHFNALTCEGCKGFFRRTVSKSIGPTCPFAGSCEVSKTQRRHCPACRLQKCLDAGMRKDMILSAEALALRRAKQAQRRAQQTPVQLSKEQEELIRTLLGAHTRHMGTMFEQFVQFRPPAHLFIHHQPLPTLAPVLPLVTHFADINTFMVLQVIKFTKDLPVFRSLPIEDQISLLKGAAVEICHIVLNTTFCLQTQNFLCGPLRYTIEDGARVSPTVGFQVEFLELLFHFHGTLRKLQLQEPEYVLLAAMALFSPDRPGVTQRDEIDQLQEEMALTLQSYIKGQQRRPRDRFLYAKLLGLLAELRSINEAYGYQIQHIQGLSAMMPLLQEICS
Luciferin 4-monooxygenase (Photinus pyralis), sequence (P08659 whole entry, looked up): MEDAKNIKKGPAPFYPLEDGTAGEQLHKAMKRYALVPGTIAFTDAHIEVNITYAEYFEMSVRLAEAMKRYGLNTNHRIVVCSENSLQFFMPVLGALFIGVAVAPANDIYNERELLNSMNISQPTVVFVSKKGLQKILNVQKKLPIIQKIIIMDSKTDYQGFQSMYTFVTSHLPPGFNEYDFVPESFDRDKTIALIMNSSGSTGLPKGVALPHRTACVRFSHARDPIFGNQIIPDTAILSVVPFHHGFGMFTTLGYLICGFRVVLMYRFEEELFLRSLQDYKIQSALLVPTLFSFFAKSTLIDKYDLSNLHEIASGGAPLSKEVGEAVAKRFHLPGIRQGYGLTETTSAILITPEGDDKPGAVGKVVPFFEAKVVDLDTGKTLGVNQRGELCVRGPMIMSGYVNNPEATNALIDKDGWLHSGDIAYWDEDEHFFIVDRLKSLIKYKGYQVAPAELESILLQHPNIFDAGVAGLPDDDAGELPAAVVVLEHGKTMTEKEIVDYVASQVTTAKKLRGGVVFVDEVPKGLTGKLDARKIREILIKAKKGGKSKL
Thyrotropin receptor (Homo sapiens), sequence (P16473 whole entry, looked up): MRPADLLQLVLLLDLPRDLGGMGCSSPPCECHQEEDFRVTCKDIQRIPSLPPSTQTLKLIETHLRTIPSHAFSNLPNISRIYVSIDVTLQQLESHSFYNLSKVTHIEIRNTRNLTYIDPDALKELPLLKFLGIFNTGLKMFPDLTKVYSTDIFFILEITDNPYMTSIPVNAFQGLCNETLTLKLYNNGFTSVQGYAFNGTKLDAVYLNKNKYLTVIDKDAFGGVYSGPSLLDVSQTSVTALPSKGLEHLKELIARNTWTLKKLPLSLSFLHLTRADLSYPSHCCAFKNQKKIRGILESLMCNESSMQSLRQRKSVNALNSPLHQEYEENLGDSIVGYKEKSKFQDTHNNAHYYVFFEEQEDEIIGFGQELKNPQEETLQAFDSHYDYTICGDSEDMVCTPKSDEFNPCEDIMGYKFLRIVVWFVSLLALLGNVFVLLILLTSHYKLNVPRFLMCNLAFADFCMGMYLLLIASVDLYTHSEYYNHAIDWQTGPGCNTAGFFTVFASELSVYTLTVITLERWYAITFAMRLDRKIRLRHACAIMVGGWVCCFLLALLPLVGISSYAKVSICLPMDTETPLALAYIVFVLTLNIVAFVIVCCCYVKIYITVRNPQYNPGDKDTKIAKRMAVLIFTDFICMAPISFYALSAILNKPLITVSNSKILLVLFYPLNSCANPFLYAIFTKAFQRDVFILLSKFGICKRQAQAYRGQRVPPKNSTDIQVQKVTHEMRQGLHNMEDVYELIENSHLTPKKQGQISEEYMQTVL

Regarding `Oc1ccc(Cl)cc1Cc1ccccc1`, the Potency is 49 µM (active) and 24.8 µM (active) in assay [1]; 55.1 µM (active) and inactive in [2]; 27.6 µM (active) and inactive in assay [3]; 31 µM (active) and inactive in [11]. Further, the Potency result in [4], in assay [6], in [7], in assay [8], in assay [9] and in [10] was “inactive” each time. Also, the Potency result in assay [12] and in assay [13] was “inactive” throughout. The call in [5] was inactive.

Take `CN(C)P(=O)(N(C)C)N(C)C`: the Potency entry in [1], in assay [2], in [3], in assay [4], in [14] and in [7] was “inactive” throughout. The Potency result in [8], in assay [9], in assay [12], in [15], in [16] and in assay [13] was “inactive” in each case.

In the case of `CCOP(=O)(OCC)OCC`, the Potency entry in assay [1], in assay [2], in assay [3], in assay [4], in [14] and in assay [7] was “inactive” throughout. Further, the Potency result in [8], in assay [9], in [10], in assay [11], in assay [12] and in assay [15] was “inactive” throughout. Further, the Potency entry in assay [16] and in assay [13] was “inactive” in each case.

For the compound `CC(C)(O)C(=O)Nc1ccc([N+](=O)[O-])c(C(F)(F)F)c1`, the Potency result in assay [1], in assay [2], in assay [3], in assay [4], in assay [14] and in [7] was “inactive” in each case. Besides, the Potency result in assay [8], in [9], in assay [10], in assay [12], in assay [16] and in assay [13] was “inactive” each time. In addition, the Potency in assay [15] is 27.9 µM (active).

Take `Nc1ncn[nH]1`: the Potency entry in [1], in [2], in [3], in [4], in assay [14] and in [7] was “inactive” each time. Besides, the Potency entry in assay [8], in [9], in assay [10], in [11], in assay [12] and in assay [13] was “inactive” throughout.

On to `C=CC(=O)OCC(CC)(COC(=O)C=C)COC(=O)C=C`, for which the Potency was 15.9 µM (active) and 21.9 µM (active) in [1]; 8.87 µM (active) and 15.4 µM (active) in assay [3]; 2.23 µM (active) in [4]; 15.8 µM (active) and 17.2 µM (active) in assay [14]; 35.3 µM (active) and 30.6 µM (active) in assay [8]; 28 µM (active) and 19.3 µM (active) in [9]. The Potency in assay [10] is 28 µM (active) and 21.7 µM (active); in assay [12], 8.87 µM (active) and 12.2 µM (active); in assay [15], 17.7 µM (active) and 21.7 µM (active); in assay [13], 11.2 µM (active) and 15.4 µM (active). Besides, the Potency result in assay [2], in [7], in assay [11] and in assay [16] was “inactive” each time.

In the case of `OCCOCCO`, the Potency result in assay [1], in assay [2], in assay [3], in [4], in [14] and in assay [7] was “inactive” in each case. For the same compound, the Potency result in assay [8], in [9], in [10], in [11] and in assay [12] was “inactive” throughout.

For the compound `Clc1cccc(Cl)c1`, the Potency result in assay [1], in [2], in [3], in [4], in assay [14] and in assay [7] was “inactive” throughout. Moreover, the Potency result in assay [8], in assay [9], in assay [10], in [11], in assay [12] and in assay [15] was “inactive” throughout. The Potency entry in assay [16] and in [13] was “inactive” each time.

As for `CC(C)(c1ccc(OCC2CO2)cc1)c1ccc(OCC2CO2)cc1` (stereo unspecified), the Potency in [1] was 49.6 µM (active) and inactive; in assay [15], 69.5 µM (active) and inactive. Also, the Potency result in [2], in assay [3], in assay [4], in assay [14], in [7] and in assay [8] was “inactive” each time. Besides, the Potency result in assay [9], in [10], in assay [11], in assay [12], in assay [16] and in [13] was “inactive” throughout.

As for `C[C@]12CCC(=O)C=C1CC[C@@H]1[C@@H]2CC[C@@]2(C)[C@H]1CC[C@]2(C)O`, the Potency entry in assay [1], in [2], in [4], in [6], in [14] and in assay [7] was “inactive” in each case. The Potency result in assay [8], in assay [9], in assay [10], in [11], in [12] and in assay [13] was “inactive” in each case. Further, the Potency in assay [3] was 43.6 µM (active). In addition, in [5], the compound was called inactive.

Regarding `CC(C)CON=O`, the Potency entry in assay [1], in assay [2], in [3], in assay [4], in assay [14] and in assay [7] was “inactive” in each case. Also, the Potency entry in assay [8], in [9], in assay [10], in [11], in assay [12] and in [13] was “inactive” in each case.

For `C[C@]12CC[C@H]3[C@@H](CCC4=CC(=O)CC[C@@H]43)[C@@H]1CC[C@@H]2O`, the Potency result in assay [1], in assay [2], in [4], in assay [14], in assay [7] and in assay [8] was “inactive” throughout. Further, the Potency result in [9], in assay [10], in [11], in assay [12] and in assay [13] was “inactive” throughout. Besides, the Potency in assay [3] is 48.1 µM (active).

Turning to `COC(=O)Nc1nc2ccccc2[nH]1`, the Potency entry in [1], in assay [2], in assay [3], in assay [4], in assay [14] and in [7] was “inactive” each time. In addition, the Potency entry in assay [8], in assay [9], in [10], in assay [12] and in assay [13] was “inactive” in each case.

As to `CCCCC(C#N)(Cn1cncn1)c1ccc(Cl)cc1` (stereo unspecified), the Potency result in [1], in [2], in assay [3], in assay [4], in assay [14] and in assay [7] was “inactive” each time. Further, the Potency entry in assay [8], in assay [9], in assay [10], in [11], in assay [12] and in assay [15] was “inactive” in each case. Further, the Potency entry in assay [16] was “inactive”.

Regarding `CC(C)(C#N)N=NC(C)(C)C#N`, the Potency entry in [1], in [2], in assay [3], in assay [4], in assay [14] and in assay [7] was “inactive” each time. Further, the Potency entry in assay [8], in assay [9], in assay [10], in assay [11], in [12] and in assay [13] was “inactive” in each case.

As for `O=C1Nc2ccc(Cl)cc2C(c2ccccc2)=NC1O` (stereo unspecified), the Potency entry in assay [1], in [2], in assay [3], in [4], in assay [14] and in [7] was “inactive” throughout. Further, the Potency result in assay [8], in [9], in assay [10], in assay [11], in [12] and in [15] was “inactive” throughout. Moreover, the Potency result in assay [16] and in assay [13] was “inactive” in each case.

Take `COc1ccc(O)c(C(C)(C)C)c1`: the Potency result in [1], in assay [2], in assay [3], in assay [4], in assay [14] and in [7] was “inactive” in each case. The Potency result in assay [8], in [9], in assay [10], in [11] and in assay [12] was “inactive” each time.
